Screening results deposited in PubChem BioAssay by National Center for Advancing Translational Sciences (NCATS).
WRN inhibitor: qHTS for Inhibitors of WRN Helicase. WRN helicase unwinding, fluorescent forked duplex, kinetic. Bifunctional 3'-5' exonuclease/ATP-dependent helicase WRN (Homo sapiens), Q14191. actives 0.46% (n = 360,000). Potency, µM (titrated, usually from 114 µM), actives largely listed as inhibitors. AID 651768, 2012; also: nearly all actives have a fitted effect of over 55% in size
Target sequence (Q14191 whole entry, looked up): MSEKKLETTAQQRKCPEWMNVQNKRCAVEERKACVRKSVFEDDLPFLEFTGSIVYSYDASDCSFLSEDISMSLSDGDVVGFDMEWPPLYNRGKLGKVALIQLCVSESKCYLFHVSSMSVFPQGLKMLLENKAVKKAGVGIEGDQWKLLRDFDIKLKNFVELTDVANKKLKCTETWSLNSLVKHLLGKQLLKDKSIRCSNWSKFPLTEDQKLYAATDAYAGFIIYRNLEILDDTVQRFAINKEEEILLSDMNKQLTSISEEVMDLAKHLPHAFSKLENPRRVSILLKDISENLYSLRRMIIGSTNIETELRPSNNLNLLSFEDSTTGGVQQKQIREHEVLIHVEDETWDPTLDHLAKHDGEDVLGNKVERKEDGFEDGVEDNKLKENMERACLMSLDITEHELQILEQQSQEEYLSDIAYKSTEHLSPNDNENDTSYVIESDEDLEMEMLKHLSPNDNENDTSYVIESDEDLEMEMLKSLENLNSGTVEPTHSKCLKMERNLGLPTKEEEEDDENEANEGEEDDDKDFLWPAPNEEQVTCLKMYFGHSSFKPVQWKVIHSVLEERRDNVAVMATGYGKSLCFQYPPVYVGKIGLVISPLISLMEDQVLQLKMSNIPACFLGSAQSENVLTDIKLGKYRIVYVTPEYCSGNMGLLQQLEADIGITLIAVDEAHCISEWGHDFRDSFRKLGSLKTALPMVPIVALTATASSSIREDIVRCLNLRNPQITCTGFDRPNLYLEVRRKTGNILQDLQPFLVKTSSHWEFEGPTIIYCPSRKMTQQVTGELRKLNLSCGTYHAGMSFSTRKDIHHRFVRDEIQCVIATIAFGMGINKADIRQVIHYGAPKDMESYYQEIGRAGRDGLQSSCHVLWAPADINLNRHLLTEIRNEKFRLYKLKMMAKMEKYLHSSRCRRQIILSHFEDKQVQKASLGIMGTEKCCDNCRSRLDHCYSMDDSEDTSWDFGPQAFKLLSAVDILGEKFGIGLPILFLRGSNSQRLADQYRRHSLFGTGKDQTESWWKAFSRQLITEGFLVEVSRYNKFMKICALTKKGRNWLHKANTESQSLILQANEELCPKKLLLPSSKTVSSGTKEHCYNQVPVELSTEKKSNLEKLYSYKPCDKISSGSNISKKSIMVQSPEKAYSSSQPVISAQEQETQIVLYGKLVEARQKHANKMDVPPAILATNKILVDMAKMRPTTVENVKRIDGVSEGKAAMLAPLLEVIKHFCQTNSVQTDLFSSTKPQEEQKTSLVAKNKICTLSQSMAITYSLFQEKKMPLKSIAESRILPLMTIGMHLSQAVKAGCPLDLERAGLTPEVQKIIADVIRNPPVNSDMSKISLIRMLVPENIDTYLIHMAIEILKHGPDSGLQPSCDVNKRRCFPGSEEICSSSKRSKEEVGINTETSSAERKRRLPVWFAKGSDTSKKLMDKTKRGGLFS
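Kinetic fluorescence helicase assay: unwinding of a quenched forked DNA duplex (100 nM final) with 2 mM ATP final raises red fluorescence (525/598 nm). Compounds sat 15 min at room temperature with 20 nM WRN beforehand.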
APEX1 inh: qHTS Assay for Inhibitors of the Human Apurinic/apyrimidinic Endonuclease 1 (APE1); DNA repair nuclease/redox regulator APEX1 (Homo sapiens), P27695; AID 2517, 2012; Potency, µM (highest dose often 65.8 µM), most hits filed as inhibitors; recombinant APE1, TAMRA/BHQ-2 abasic DNA cleavage fluorescence; actives 0.35% (n = 350,000); also: nearly all actives have a fitted effect of over 55% in size
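Quantitative HTS: incision of a TAMRA/BHQ-2 double-stranded substrate bearing a tetrahydrofuran abasic site by 0.75 nM APE1 raises fluorescence. Substrate 50 nM final, added after 15 min compound preincubation at room temperature; progress as third-minus-first kinetic read difference.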
RECQ1 helicase: qHTS Assay for Inhibitors of RecQ-Like Dna Helicase 1 (RECQ1); RECQ1 DNA unwinding, red fluorescence kinetic read; Potency, µM (series often up to 57.3 µM), most hits filed as inhibitors; actives 0.54% (n = 240,000); AID 2549, 2010; also: nearly all actives have a fitted effect of over 30% in size
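RECQ1T1 50 nM; forked duplex (20 bp + 30-nt ss tails) 200 nM, ATP 2 mM final; pH 8.0, 2 mM MgCl2, 2.5 ug/ml poly(dI-dC); 15 min compound preincubation; discontinuous kinetic read over 2 h at RT.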
BLM inh: qHTS Assay for Inhibitors of Bloom's syndrome helicase (BLM) | RecQ-like DNA helicase BLM (Homo sapiens), P54132 | recombinant BLM DNA unwinding, fluorescence dequenching | Potency, µM (series often up to 56.1 µM), actives largely listed as inhibitors | actives 0.2% (n = 350,000) | AID 2528, 2010; also: nearly all actives have a fitted effect of over 35% in size
L3MBTL1 inh: qHTS Assay for the Inhibitors of L3MBTL1; AlphaScreen L3MBTL1–H3K9me1 peptide binding; Potency, µM (titrated, usually from 57.1 µM), most hits filed as inhibitors; actives 0.66% (n = 230,000); AID 485360, 2010; also: nearly all actives have a fitted effect of over 60% in size
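L3MBTL1 (50 nM) pre-complexed 30 min with biotinylated H3(1-15)K9me1 peptide (75 nM), then compounds added for 30 min at room temperature; AlphaScreen streptavidin donor/nickel chelate acceptor beads (10 ug/mL final) read after 30 min dark incubation.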
A number is an active result; n = inactive; u = inconclusive; x = no result given; [ ] = another dose, or the depositor's remark. Sampled rows, rich in hits. Any-hit rate of the full collection: about 0.92%. Calls follow the shape of the dose curve; as a rule, active = well fitted curve in the direction sought with a large enough effect; inconclusive = small, poorly fitted or top-dose-only effect, or another doubt; inactive = no such curve, though single readings can be large; an effect the other way counts as inactive or inconclusive.

SMILES | WRN inhibitor | APEX1 inh | RECQ1 helicase | BLM inh | L3MBTL1 inh
COc1ccc2nc(NC(=O)C3CCCN(S(=O)(=O)c4cccc5nonc45)C3)sc2c1 (stereo unspecified) | n | n | n | n | n
O=C(O)CN1C(=O)/C(=C/C=C/c2ccccc2)SC1=S | n | n | n | n | n
O=C1C=CC(=O)N1CCCCCCN1C(=O)C=CC1=O | 20µM | n | u | n | n
Cc1c(C2=CCN(S(=O)(=O)c3ccc(Br)cc3)CC2)c2ccccc2n1CC(=O)N1CCCC1 | x | x | x | n | x
CC1=NOC2(C1)N(C)c1ccccc1C2(C)C (stereo unspecified) | n | n | n | n | n
O=C(CN1CCN(Cc2ccccc2)CC1)N/N=C\C=C/c1ccco1 | n | n | n | n | n
CCOc1ccc(CCNC(=O)CSc2nnnn2-c2ccccc2)cc1OCC | x | x | x | n | x
COc1ccc(F)c(Cn2cnc3c(cnn3C(C)(C)C)c2=O)c1Cl | x | n | x | x | x
COc1cc(C2Nc3cccc4cccc(c34)N2)cc(OC)c1O | n[11.6 µM] | n | n | n | 22µM
N#Cc1c(-c2ccc([N+](=O)[O-])cc2)no[n+]1[O-] | x | n | x | x | x
Cc1[nH]c(=O)[nH]c1C(=O)CCCCC(=O)O | n | n | n | n | 0.35µM
Cc1ccc(C(=O)O)cc1-c1ccc(C=C2C(=O)c3ccccc3C2=O)o1 | n[11.6 µM] | n | n | n | 25.1µM
O=C(O)c1ccc(Cl)c(S(=O)(=O)N2CCCC2)c1 | n | 28µM | n | n | n
CCOC(=O)C1=C(O)/C(=C\c2ccc(CNC(=O)C(=O)Nc3ccccc3)o2)N=C1C | u | n | n | 35µM | x
Cc1cccc(NC(=O)CC2SC(=O)N(c3ccccc3)C2=O)c1 (stereo unspecified) | 100µM | n | n | n | x
COC(=O)C/C=C\[C@@H](C)[C@@H](/C=N\O[C@@H](C)CN1CCCCc2nc(C)c(C)cc21)NS(=O)(=O)c1ccc(C)cc1 | x | n[12.4 µM] | n[11.5 µM] | n[12.4 µM] | x
Cc1ccccc1OCC(=O)Nc1ccc2nc(SCC(=O)N3CCCC3)sc2c1 | x | x | x | n | x
Cc1cccc(NC(=O)CSc2nnc(-c3ccco3)c(-c3ccco3)n2)c1 | 31.6µM | u | n | u | u
CC1O[C@@H](O[C@@H]2C(O)C[C@H](O[C@@H]3C(O)C[C@@H](OC4CC[C@@]5(C)C6CC(O)[C@@]7(C)C(C8=CC(=O)OC8)CC[C@@]7(O)C6CC[C@@H]5C4)OC3C)OC2C)CC(O)[C@H]1O (stereo partly specified) | x | n | n | n | x
Cc1cc(C)n(Cc2ccc(C(=O)N/N=C/c3ccc(-c4ccc([N+](=O)[O-])cc4)o3)o2)n1 | 32µM | 2.7µM | x | 16µM | x
COc1cc(/C=C2/C(=O)NN(c3ccc(Cl)cc3)C2=O)ccc1OC(=O)c1ccco1 | 39.8µM | n | n | n | n
CC(C)=CCC[C@](C)(O)C1CC[C@]2(C)[C@@H]1CC[C@@H]1[C@@]3(C)CCC(=O)C(C)(C)[C@@H]3CC[C@]12C (stereo partly specified) | x | n | n | n | x
O=C(c1ccccc1)N1CCCc2ccccc21 | n | n | n | n | n
O=C(O)c1ccccc1-c1ccc(/C=C2\SC(=O)N(c3ccccc3)C2=O)o1 | n[11.6 µM] | n | x | n | n
O=C(Cc1cccs1)N/N=C/C=C/c1ccco1 | u | n | n | 25µM | u
SMILES | WRN inhibitor | APEX1 inh | RECQ1 helicase | BLM inh | L3MBTL1 inh
COc1ccc(-c2ccc3nnc(-c4ccccc4OC)n3n2)cc1OC | x | n | x | x | x
Cc1ccc(S(=O)(=O)Nc2ccc(NS(=O)(=O)c3ccc(C)cc3)c3ncccc23)cc1 | x | n | n | n | x
O=C1C=C(N2CCOCC2)c2ccccc2C1=O | n | n | x | 8.9µM | n[2.29 µM]
COc1cc(NCCCCCCN)c2ncccc2c1OC | 50µM | x | x | x | x
O=C(O)CN(CC(=O)O)CC1=CC2C(=CC1=O)Oc1cc(O)c(CN(CC(=O)O)CC(=O)O)cc1C21OC(=O)c2ccccc21 (stereo unspecified) | x | 13µM | x | x | x
Cc1noc(C)c1-c1ccc2ncnc(NCc3ccccc3Cl)c2c1 | x | n | n | n | x
c1ccc(-c2csc(N3CCCCCC3)n2)cc1 | n | n | n | n | n
O=C(COC(=O)c1c2c(nc3ccccc13)/C(=C\c1ccco1)CC2)NC1CCCC1 | 45µM | x | x | x | x
COc1ccc2ccccc2c1/C=N/N1C(=O)CSC1=S | u | n | 28.2µM | n | u
Cc1ccc(OCC(=O)Nc2ccc3nc(SCC(=O)N4CCOCC4)sc3c2)cc1 | x | x | x | n | x
